# Screens as filed in PubChem.
# APOBEC3A inh: inhibitors of human APOBEC3A DNA deaminase | P31941 | AID 493011 | inhibition, % at 20 µM | 330,000 tested, 0.41% active | recombinant A3A, FAM/TAMRA ssDNA deamination fluorescence;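 active = at least 40% inhibition at 20 µM here, with at most 30% in a related deaminase screen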;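 also: plate controls were A3A with DMSO for no effect and wells lacking A3A enzyme for full effect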
# MLLE-PAM2 inh: inhibitors of microRNA-mediated deadenylation, human PABP1 MLLE binding; P11940; GST-MLLE / FITC-PAM2 fluorescence polarization; inhibition, % at 20 µM; 360,000 tested, 0.36% active; in the data active = inhibition above about 35%, passing the limit was not always enough;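 also: plate controls were DMSO wells with GST-MLLE for no effect and wells lacking GST-MLLE protein for full effect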
# PABP polyA inh: blocks human PABP binding to poly(A) RNA; P11940; fluorescence polarization; calls only at 35 µM; 290,000 tested, 1% active; AID 2014;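 also: calls also rest on retests at 20 µM and on dose response follow-up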
# eIF4H FP inh: inhibitors of RNA binding by human eIF4H. eIF4H fluorescence polarization binding assay. inhibition, % at 35 µM. AID 2012. 290,000 tested, 0.94% active;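 also: calls also rest on retests at 20 µM and on dose response follow-up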
# PHOSPHO1 block: PHOSPHO1 (human) inhibition. 290,000 tested, 1.1% active. inhibition, % at 13.3 µM. AID 1565. recombinant PHOSPHO1, absorbance phosphatase assay; in the data active = inhibition above about 60%
# APOBEC3G inh: APOBEC3G (human) deaminase inhibition; Q9HC16; recombinant A3G, ssDNA deamination FAM/TAMRA fluorescence; inhibition, % at 20 µM; 330,000 tested, 0.28% active;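 active = inhibition of at least 40% at 20 µM, with no more than 30% in the related APOBEC3A deaminase screen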;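 also: plate controls were DMSO wells with A3G for no effect and wells lacking A3G enzyme for full effect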
# Numbers without * were called inactive; i = inactive; u = inconclusive; x = no result shown; + = active, no number. This is a sample that favours compounds with a hit; in the whole collection about 2.6% have one here. Unless noted, no rule for the calls is given here.
SMILES,APOBEC3A inh,MLLE-PAM2 inh,PABP polyA inh,eIF4H FP inh,PHOSPHO1 block,APOBEC3G inh
CCOC(=O)CNC(c1ccccc1)c1cc(Br)ccc1NC(=O)OCC (stereo unspecified),-2.7,-0.1,+,103.7*,24.2,-2.0
S=c1[nH]nc(-c2cccc(Br)c2)o1,-5.3,-67.9,i,0.5,27.0,-0.5
CN1OC[C@@H]2CN3C(=O)N(c4cccc5ccccc45)c4ccccc4[C@@H]3C[C@@H]21,x,-31.1,x,x,x,x
COc1ccc(CCNC(=O)CCCN2C(=O)c3ccccc3C2=O)cc1,-3.4,0.7,i,-1.8,47.1,-10.0
CCCN1C[C@H](CSC)C[C@@H]2c3cccc4[nH]cc(c34)C[C@H]21,-4.1,20.4,+,100.5*,-1.4,-8.7
CCCC1CC(C)(C(=O)CSc2n[nH]c(-c3ccccc3)n2)OC1=O (stereo unspecified),-2.8,9.3,i,-1.8,60.4*,-14.4
Cc1n[nH]c(=S)n1-c1ccccc1,-5.0,3.6,i,-3.6,89.5*,-7.9
COC(=O)CCC(=O)OC1(C)C(=O)C=C2C=C3CCCN3C=C2C1=O (stereo unspecified),54.2,-7.4,+,106.7*,4.5,42.8
CCN(CC)c1nc2ccccc2nc1C(C#N)C(=O)NCCc1ccccc1 (stereo unspecified),1.9,48.0,i,28.6*,20.1,-6.7
Cc1cc(C(F)(F)F)nn1CC(=O)NNC(=S)Nc1ccc(F)cc1,-1.6,25.5,i,4.3,85.8*,-4.4
CC(=O)N1CCN(c2ccc(NC(=S)NC(=O)COc3ccc(C(C)(C)C)cc3)cc2)CC1,-2.8,43.8*,i,5.7,-6.6,-1.9
O=C(CC1SC(=O)N(c2ccccc2)C1=O)Nc1ccccc1 (stereo unspecified),4.8,49.5*,i,-2.0,28.8,-0.4
CC(=O)Nc1nc(=S)n(-c2ccccc2)[nH]1,-3.7,-27.9,i,-7.5,96.1*,31.7
O=C(CSc1n[nH]c(-c2ccccc2)n1)NC(=O)NCc1ccco1,x,-18.0,i,46.6*,87.8*,x
Cc1cnc(C(=O)Oc2c(C)ccc(C)c2C)cn1,-2.8,1.0,i,13.4,140.9*,-3.8
CCOC(=O)c1nn(-c2ccccc2C)c(=O)c2c(N)scc12,0.5,-37.5,i,-1.6,-77.9,28.8
CCOC(=O)CC(=O)CSc1nnc2sc3ccccc3n12,-5.9,-55.0,i,2.8,63.7*,-7.9
O=C(Nc1ccccc1N1CCN(c2ccc(F)cc2)CC1)c1ccccc1,0.1,7.6,i,-4.9,-40.4,-2.9
CC1(C)CC2=C(CO1)C(=S)NC(c1ccccc1)N2CC1CCCO1 (stereo unspecified),-3.1,42.0*,i,4.1,-117.3,-8.0
COc1ccccc1CNC(=O)C1CC(c2ccccc2[N+](=O)[O-])=NO1 (stereo unspecified),-0.6,14.1,+,54.3,24.2,-2.8
Cc1nn(C)c(C)c1S(=O)(=O)N(CC(=O)NCCCN1CC(C)CC(C)C1)c1ccc(C(C)C)cc1 (stereo unspecified),0.0,-7.0,i,-2.0,19.9,-4.0
Cc1ccccc1NC(=O)CN1C(=O)S/C(=C\c2ccc(-c3cccc(C(=O)O)c3C)o2)C1=O,1.5,6.5,i,74.7,39.4,-6.6
CCOC(=O)C1CCN(C(=O)c2ccc3c(c2)NC(=O)/C(=C\c2ccc(C)cc2)S3)CC1,-0.2,-2.8,i,u,70.0*,1.9
O=C(CNC(=O)c1ccccc1F)Nc1ccccc1C(F)(F)F,-0.6,-10.0,i,1.0,68.6*,-5.5
O=C(Nc1nc2c(Cl)ccc(Cl)c2s1)C1CC1,-1.0,13.5,i,1.4,4.7,2.9
Cc1ccc(SC(CC(=O)c2ccc(F)cc2)C(=O)O)cc1 (stereo unspecified),5.6,31.8,i,-3.3,5.5,4.3
O=C1S/C(=C/c2ccc(N3CCOCC3)o2)C(=O)N1Cc1c(F)cccc1Cl,13.2,-83.5,i,124.2,68.6*,-3.3
NC(=O)c1ccc(NC(=O)C2CC(=O)N(c3ccc4c(c3)OCCO4)C2)cc1 (stereo unspecified),17.7,-32.1,x,x,x,-5.0
COc1cccc(C2NC(=O)CCC2[N+](=O)[O-])c1 (stereo unspecified),1.4,1.6,i,1.8,39.4,-7.6
